# From PubChem
# A selection: hits, their analogues and other compounds. The true share with any hit is near 3.6%.
# LGR2 inh – blocks bursicon-induced cAMP signaling via Drosophila LGR2; HEK293 LGR2, CRE-luciferase, bursicon-stimulated, 4 h; inhibition, % at 9.99 µM; 380,000 compounds, 0.35% hits;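 active = drop in luminescence signal, shown as inhibition above about 50% in the replicate tests, limit read from the data, passing the limit was not always enough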;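 note: agonist challenge used bursicon conditioned medium at about half maximal strength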
# HSP90 refold inh – HSP90 refolding inhibition in rabbit reticulocyte lysate; inhibition, % at 5.6 µM; 290,000 compounds, 0.91% hits; AID 1789; luciferase refolding luminescence, 3 h;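 active = inhibition above the screen-wide mean plus 3 SD, computed separately per campaign, cut at about 16% in these data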;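 note: 0% = DMSO wells and 100% = 60 µM geldanamycin wells; inhibitors lower the luminescence because luciferase stays unfolded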
# Peg3 promoter – Peg3 promoter activity inhibition; HeLa PEG-Prom luciferase reporter, luminescence, overnight; inhibition, % at 20 µM; 360,000 compounds, 1.7% hits;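 active = inhibition of at least 50% at 20 µM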
# Mdm2-MdmX inh – disrupts the human Mdm2-MdmX interaction. O15151+Q00987. SaOS-2 split-luciferase Mdm2/MdmX complementation, luminescence. inhibition, % at 8 µM. 330,000 compounds, 3% hits. AID 485346;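 active = inhibition of at least 50% at 8 µM in the primary screen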
# Target sequence (O15151 whole entry, looked up): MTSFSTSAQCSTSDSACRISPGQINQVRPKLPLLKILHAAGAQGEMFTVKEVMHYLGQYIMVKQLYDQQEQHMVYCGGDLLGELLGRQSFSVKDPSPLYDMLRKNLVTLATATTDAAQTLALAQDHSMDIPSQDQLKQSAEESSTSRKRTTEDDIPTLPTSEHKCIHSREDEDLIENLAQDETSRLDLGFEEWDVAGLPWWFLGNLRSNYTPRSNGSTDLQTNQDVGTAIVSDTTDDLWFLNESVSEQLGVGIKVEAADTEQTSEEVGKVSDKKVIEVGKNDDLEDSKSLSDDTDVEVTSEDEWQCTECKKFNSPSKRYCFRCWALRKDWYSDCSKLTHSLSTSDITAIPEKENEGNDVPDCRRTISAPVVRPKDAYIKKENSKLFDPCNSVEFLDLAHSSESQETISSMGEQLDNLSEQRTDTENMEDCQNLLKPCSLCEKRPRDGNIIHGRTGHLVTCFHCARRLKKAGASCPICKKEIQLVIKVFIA
# Target sequence (Q00987 whole entry, looked up): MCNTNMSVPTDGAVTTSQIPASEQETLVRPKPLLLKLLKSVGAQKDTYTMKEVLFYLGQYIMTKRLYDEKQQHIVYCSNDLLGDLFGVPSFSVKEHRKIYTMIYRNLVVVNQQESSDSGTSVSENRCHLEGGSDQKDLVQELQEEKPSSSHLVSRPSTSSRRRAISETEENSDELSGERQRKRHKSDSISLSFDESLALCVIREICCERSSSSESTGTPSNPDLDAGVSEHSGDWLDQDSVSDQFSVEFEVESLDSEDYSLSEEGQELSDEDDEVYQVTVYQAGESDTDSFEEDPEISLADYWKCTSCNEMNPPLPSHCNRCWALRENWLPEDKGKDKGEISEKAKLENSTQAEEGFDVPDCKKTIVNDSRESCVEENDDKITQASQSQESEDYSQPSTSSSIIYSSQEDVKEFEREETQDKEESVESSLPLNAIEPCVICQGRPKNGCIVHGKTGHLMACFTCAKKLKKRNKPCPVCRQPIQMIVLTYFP
# CF NFkB block – inhibitors of cystic fibrosis induced NF-kB; KKLEB NF-kB-GFP reporter, PAF-induced, GFP fluorescence overnight; inhibition, % at 5 µM; 360,000 compounds, 0.86% hits; AID 588850;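 active = at least 50% inhibition at 5 µM, scaled per plate between neutral and stimulator controls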;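 note: PAF is a Pseudomonas aeruginosa culture filtrate used as stimulus; plate controls were PAF-stimulated DMSO wells for no effect and unstimulated DMSO wells for full effect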
# KKLEB cytotox – counter-screen for CF NF-kB inhibitors: cytotoxicity; KKLEB CF airway cells viability, ATPlite luminescence, overnight; stronger effect = lower value; cells stimulated with P. aeruginosa culture filtrate; activity change (cytotoxicity), % at 5 µM; 360,000 compounds, 0.36% hits;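 active = corrected activity change at or below -50% at 5 µM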
# * marks the source's active call; other numbers are inactive results; nt = no result shown.
SMILES,LGR2 inh,HSP90 refold inh,Peg3 promoter,Mdm2-MdmX inh,CF NFkB block,KKLEB cytotox
CCN1[C@H](C(=O)N2CCc3ccccc3C2)[C@@H](CO)[C@@H]2Cn3c(cccc3=O)[C@@H]21,3,nt,nt,nt,nt,nt
CC(C)C[C@@H]1COCc2cn(nn2)CC[C@H](Cc2ccccc2)C(=O)N1,-5,nt,nt,nt,nt,nt
COc1ccccc1CNc1nc(Nc2cccc(-c3cnco3)c2)c2sccc2n1,5,nt,91*,nt,22,-16
COc1ccc(NC(=O)N(C)C[C@H]2Oc3ccc(NC(=O)c4ccncc4)cc3CC(=O)N([C@H](C)CO)C[C@H]2C)cc1,-4,nt,nt,nt,nt,nt
c1ccc(-c2cc3nc(NCC4CC4)nc(NCC4CCCCC4)c3s2)cc1,-35,nt,93*,nt,82*,-84*
CCOC(=O)c1c(S(=O)(=O)N2CCCC(C(=O)Nc3ncccc3C)C2)c(C)n(C)c1C (configuration not stated),-2,-8,13,8,24,-10
CCCCc1cc(=O)oc2cc(OCC(=O)NCC3CCC(C(=O)O)CC3)ccc12 (configuration not stated),-10,0,8,-2,-16,-8
O=C1Cc2c([nH]c3ccc([N+](=O)[O-])cc23)-c2ccccc2N1,76*,nt,108*,nt,84*,-29
c1ccc(COc2ncnc3c2ncn3CCCNCC(c2ccccc2)c2ccccc2)cc1,42,nt,100*,nt,21,-17
CCN(CC)c1ccc(-c2c(C#N)c(N)nc(OC)c2C#N)cc1,-20,0,53*,44,12,-22
CCCC(=O)OCCNc1cc(SCCC(=O)OC)c2nonc2c1[N+](=O)[O-],30,3,25,25,22,-2
CO[C@@H]1CC[C@@H]2CCN(C)C(=O)C[C@H](c3ccccc3)CN(C)C(=O)c3cccc(C#N)c3OC[C@@H]1O2,16,nt,nt,nt,nt,nt
O=C(N[C@@H]1CC[C@@H](CCNC(=O)c2cnccn2)O[C@H]1CO)c1ccc2c(c1)OCO2,-11,nt,nt,nt,nt,nt
Cc1cc(C)c(S(=O)(=O)N2CCCCC2)cc1N(C)S(=O)(=O)c1ccc(Cl)cc1,nt,4,98*,41,7,-5
CC(C)c1nnc(NC(=O)CCc2ccccc2)s1,-24,5,-131,-4,1,-2
CCn1c(SCC#N)nc2ccccc2c1=O,-1,-1,14,17,0,-9
Cc1sc(NC(=S)NC(=O)CCc2ccccc2)c(C(N)=O)c1C,-5,-3,-2,nt,50*,-28
Cc1nc(NCCc2ccc(F)cc2)c(C#N)c(C)c1[N+](=O)[O-],nt,-1,51*,14,-2,12
O=C(Cn1c(NCCCO)nc2ccccc21)c1ccco1,-3,16*,12,15,10,-16
CC(=O)Nc1ccc(CNc2nc(NC(C)C)nc3cc(-c4ccccc4)sc23)cc1,11,nt,65*,nt,-28,-56*
C[C@]12C=CC(=O)C=C1CCC1C2CC[C@@]2(C)C1CCC21OCCO1 (some centres not stated),-10,nt,10,21,1,0
Cc1nnc(N2CCC(C(=O)N3CCCCC3)CC2)c2nn(-c3ccc(Cl)cc3)c(C)c12,nt,-4,34,38,22,-5
Cc1ccc(NC(=O)CN(C)C(=O)Cc2ccc(Cl)c(Cl)c2)cc1,-10,-1,-24,1,0,-2
CC(C)c1cn(CC[C@@H]2CC[C@H](NC(=O)C3CCC3)[C@H](CO)O2)nn1,1,nt,nt,nt,nt,nt
O=C(Cn1ncc(Cl)c(Cl)c1=O)NCC1CCCCC1,nt,0,108*,nt,95*,-73*
SMILES,LGR2 inh,HSP90 refold inh,Peg3 promoter,Mdm2-MdmX inh,CF NFkB block,KKLEB cytotox
O=C(c1ccccc1)c1ccccc1N1C(=O)C=CC1=O,18,0,104*,1,78*,-9
CO[C@@H](CN(C)C(=O)C1CCOCC1)[C@@H](C)CN(C(=O)Nc1ccc(F)cc1)[C@@H](C)CO,2,nt,nt,nt,nt,nt
CC(=O)N(C)C[C@@H]1Oc2cc(C#CC(C)C)ccc2S(=O)(=O)N([C@@H](C)CO)C[C@H]1C,-13,nt,nt,nt,nt,nt
CC(C)c1ccc(NC(=O)Nc2nc(C(N)c3ccccc3)cs2)cc1 (configuration not stated),94*,nt,110*,nt,12,-43
CCC(=O)N1CC2(C1)[C@H](c1ccc(-c3cccc(OC)c3)cc1)[C@@H](CO)N2C(C)=O,1,nt,nt,nt,nt,nt
Oc1ccc(N=C/C=C/c2cccc(Br)c2)cc1-c1nc2ccccc2s1,nt,-2,67*,-10,-20,-1
CC(C)(C)C1=CC(=Nc2ccccc2N)C=C(C(C)(C)C)C1=O,17,-2,12,21,0,-1
COc1ccccc1CNc1nc(NCc2ccccc2OC)c2sccc2n1,31,nt,58*,nt,7,-11
CC(C)C1C(=O)N(Cc2cn(CCC3OCCO3)nn2)CCS(=O)(=O)N1Cc1ccc(-c2ccc(Cl)c(Cl)c2)cc1 (configuration not stated),18,nt,60*,nt,31,-9
O=C(O)C1Cc2ccccc2CN1S(=O)(=O)c1ccc(Cl)cc1 (configuration not stated),nt,1,7,7,59*,-78*
O=C(CN1CCN(S(=O)(=O)c2ccc(Br)cc2)CC1)N/N=C/c1ccc(Cl)c([N+](=O)[O-])c1,-1,3,93*,30,4,4
CN(C)CCn1c(=O)n(-c2ccc(F)cc2)c(=O)c2c3c(sc21)CCCCC3,3,4,20,16,-13,4
COc1cccc(OC)c1C(=O)NNC(=O)c1cccc(COc2ccc3c(c2)CCC3)c1,nt,10,-258,-43,-15,7
CCN(CC)CCOC(=O)C(c1ccccc1)c1ccccc1,-5,0,0,8,0,-91*
Cc1cc2nc(-c3ccc(SCC(=O)Nc4nccs4)nc3)[nH]c2cc1C,-6,2,14,nt,58*,-59*
COc1ccc(C(=O)C=Cc2ccc(OCc3ccccc3)c(OC)c2)cc1OC,-13,nt,80*,nt,0,-16
COc1ccc(-c2cc(C(=O)N(C)CCc3ccc(OC)c(OC)c3)c3ccccc3n2)cc1,-19,-3,10,14,34,-14
CC(=NNC(=S)N1CCCC1)c1ccccn1,-6,nt,26,nt,-1,-4
CCCCCCCCCCCCCCCCn1cc[n+](CC(C)=O)c1,nt,-1,96*,nt,67*,-67*
NC(=O)N/N=C/c1ccc(N2CCOCC2)s1,-2,3,52*,-3,-18,9
CCCCCCSc1cccc(-c2nc3ccccn3c2NCc2ccccc2)c1,-26,nt,74*,-7,4,-4
O=C(c1ccncc1)N1C[C@@H]2[C@H](c3ccccc31)[C@H](CO)N2C(=O)CN1CCOCC1,-7,nt,nt,nt,nt,nt
COc1cc(C2C3=C(COC3=O)Oc3cc4c(cc32)OCO4)cc(OC)c1OC(C)=O (configuration not stated),8,nt,-37,nt,67*,-34
O=C(C1=C(c2ccccc2)C(=O)c2ccccc2C1=O)c1ccccc1,nt,74*,92*,nt,76*,-19
CCC(=O)N1[C@@H](CO)[C@H](c2ccc(-c3ccc(C#N)cc3)cc2)C12CN(C(C)=O)C2,10,nt,nt,nt,nt,nt
Cc1cc(-c2ccccc2)nc(N/N=C/c2ccc(O)cc2)n1,-67,nt,-210,15,-24,-10
